Data: the supplement of paper PMC9262897, “Low-cost anti-mycobacterial drug discovery using engineered E. coli” (Nature Communications, 2022)
Counter-ions that a name gives are not always drawn. ± gives the standard deviation of the averaged measurements.

System: E. coli TESEC Mtb Alr
Assay: growth (OD600 after 10 h); higher = more growth (less inhibition)
Conditions: compound 0.1 mM
Description: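 TESEC Mtb Alr E. coli, or the Alr+ wild-type control, in 384-well plates with Prestwick library compounds at 0.1 mM and 1% DMSO, across arabinose induction levels of 1E3 to 1E7 nM. Growth is read as OD600 after 10 h at 37 °C in triplicate biological replicates.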

[1] = arabinose 1000 nM, raw OD600 reference: median of DMSO wells 0.294, cell-free background 0.041
[2] = arabinose 10000 nM, raw OD600 reference: median of DMSO wells 0.264, cell-free background 0.041
[3] = arabinose 100000 nM, raw OD600 reference: median of DMSO wells 0.201, cell-free background 0.041
[4] = arabinose 1000000 nM, raw OD600 reference: median of DMSO wells 0.193, cell-free background 0.041
[5] = arabinose 10000000 nM, raw OD600 reference: median of DMSO wells 0.146, cell-free background 0.041

Row | SMILES | growth [1] | growth [2] | growth [3] | growth [4] | growth [5]
1 | CCOC(=O)C1=C(C)NC(C)=C(C(=O)OC)C1c1cccc([N+](=O)[O-])c1 (stereo not given) [Nitrendipine] | 0.224 ± 0.01 | 0.0536 ± 0.0045 | 0.165 ± 0.0036 | 0.0556 ± 0.00083 | 0.15 ± 0.0073
2 | Nc1nc(N)c2nc(-c3ccccc3)c(N)nc2n1 [Triamterene] | 0.146 ± 0.012 | 0.12 ± 0.0045 | 0.138 ± 0.0069 | 0.0711 ± 0.0011 | 0.119 ± 0.0058
3 | CCCCC(O)c1ccccc1 (stereo not given) [Fenipentol] | 0.295 ± 0.005 | 0.253 ± 0.0059 | 0.233 ± 0.035 | 0.178 ± 0.0054 | 0.149 ± 0.0015
4 | CS(=O)(=O)Nc1ccc([N+](=O)[O-])cc1Oc1ccccc1 [Nimesulide] | 0.206 ± 0.0095 | 0.247 ± 0.0073 | 0.149 ± 0.0051 | 0.137 ± 0.0025 | 0.139 ± 0.0087
5 | CC[C@@H](CO)NCCN[C@@H](CC)CO [Ethambutol dihydrochloride] | 0.291 ± 0.023 | 0.255 ± 0.0099 | 0.216 ± 0.021 | 0.18 ± 0.0035 | 0.147 ± 0.0024
6 | Fc1ccc(C(c2ccc(F)cc2)N2CCN(C/C=C/c3ccccc3)CC2)cc1 [Flunarizine dihydrochloride] | 0.11 ± 0.019 | 0.0787 ± 0.0024 | 0.116 ± 0.012 | 0.0591 ± 0.0018 | 0.0509 ± 0.0027
7 | Cc1ccccc1OCC(O)CO (stereo not given) [Mephenesin] | 0.286 ± 0.0091 | 0.261 ± 0.016 | 0.209 ± 0.016 | 0.184 ± 0.0048 | 0.14 ± 0.0045
8 | Cc1cc(C2CCCCC2)n(O)c(=O)c1 [Ciclopirox ethanolamine] | 0.04303 ± 5.8e-05 | 0.03957 ± 0.00035 | 0.0447 ± 0.00064 | 0.03987 ± 0.00012 | 0.0504 ± 0.00059
